The list is not random: actives were taken first. Their share in the collection is about 2.4%.
CHT inh: inhibitors of human choline transporter CHT | High affinity choline transporter 1 (Homo sapiens), Q9GZV3 | CHT-expressing cells, membrane potential dye, choline response; active compounds read low | B-score at 10 µM | 310,000 compounds, 0.86% hits | AID 488975, 2010;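 active = B-score over 3 SD under the library average, and starting fluorescence ratio not unusually high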;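 also: choline stimulus applied at its EC90 after an EC20 pre-addition; B-score computed on integrated fluorescence ratio after choline addition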
CHT PAM: CHT positive allosteric modulators, primary screen, cell-based, membrane potential dye, choline EC20; 310,000 compounds, 0.49% hits; CHT-expressing cells; active compounds read high; LV-AA mutant CHT in HEK293 cells; High affinity choline transporter 1 (Homo sapiens), Q9GZV3; B-score at 10 µM;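 active = initial fluorescence not abnormally high and integrated response B-score, plate-corrected, over 3 SD above library mean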
ANO1 activ: TMEM16A chloride channel activators or potentiators, primary screen, cell-based, HTS; 340,000 compounds, 0.3% hits; HEK293 TMEM16A/YFP-H148Q/I152L, iodide quench fluorescence; active compounds read low; Anoctamin-1 (Mus musculus), Q8BHY3; AID 623877, 2012; B-score at 10 µM;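 active = fluorescence-ratio B-score plate-corrected deviation score at least 3 library SD below zero, with starting fluorescence score within 5 deviations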;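 also: channel opened by trigger with iodide after compound preincubation; score built on the fluorescence ratio of max minus min over baseline; more negative score means more quench and so TMEM16A activation or potentiation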
ANO1 block: TMEM16A chloride channel inhibitors, primary screen, cell-based, HTS; Anoctamin-1 (Mus musculus), Q8BHY3; HEK293 TMEM16A/YFP iodide influx fluorescence, ionomycin; normalized B-score (activity score, 25-100; higher = stronger inhibition) at 10 µM; 310,000 compounds, 1.2% hits; AID 588511, 2011;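 active = ratio plate-corrected score three or more library SD toward inhibition, starting fluorescence score within five deviations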;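 also: score derived from kinetic fluorescence span divided by baseline fluorescence per well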
TMEM16A reconf: TMEM16A chloride channel inhibitors, confirmation, cell-based, re-confirmation. shares compounds with ANO1 block. HEK293 TMEM16A/YFP-H148Q, iodide quench fluorescence; ionomycin added to raise cell calcium. inhibition, % at 10 µM. 2,300 compounds, 39% hits;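 active = mean duplicate percent inhibition, scaled so buffer wells are 0 and the reference blocker 100, over three buffer SD above buffer mean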
HEK293 Ca mobil: calcium mobilization in TMEM16A/YFP HEK293 cells, confirmation, counter-screen for TMEM16A inhibitor project | shares compounds with ANO1 block | Fluo4 calcium mobilization | calcium response (% of ionomycin), % at 10 µM | 2,300 compounds, 2% hits | AID 652231, 2013;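 active = duplicate-averaged calcium signal over 20% of the ionomycin maximum, relative to buffer baseline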;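 also: each well's signal is peak minus trough fluorescence divided by its pre-addition baseline; 0% = buffer wells and 100% = ionomycin wells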
Parental YFP cnt: iodide YFP quench changes in parental YFP-HEK293, counter-screen for TMEM16A inhibitor project, cell-based; 2,300 tested, under 10 active; YFP ratio F(max-min)/F0 at 10 µM; shares compounds with ANO1 block; ionomycin;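 active = yellow fluorescent protein signal ratio exceeding the buffer control mean by over 5 SD of those controls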;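 also: ratio is mean of duplicate wells from kinetic YFP trace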
ClC-1 inh: ClC-1 chloride channel inhibition, selectivity assay for TMEM16A inhibitor project, cell-based, voltage-dependent ClC-1; shares compounds with ANO1 block; CHO ClC-1-YFP, iodide influx fluorescence quench; iodide control reads 0, buffer control 100; ratio percent, % at 10 µM; 2,300 tested, under 10 active;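 active = duplicate-mean ratio percent above the mean of iodide-only control wells, which defines zero, plus 5 of their SD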;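 also: higher percent means stronger block of ClC-1 iodide influx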
Target sequence (P35524 whole entry, looked up): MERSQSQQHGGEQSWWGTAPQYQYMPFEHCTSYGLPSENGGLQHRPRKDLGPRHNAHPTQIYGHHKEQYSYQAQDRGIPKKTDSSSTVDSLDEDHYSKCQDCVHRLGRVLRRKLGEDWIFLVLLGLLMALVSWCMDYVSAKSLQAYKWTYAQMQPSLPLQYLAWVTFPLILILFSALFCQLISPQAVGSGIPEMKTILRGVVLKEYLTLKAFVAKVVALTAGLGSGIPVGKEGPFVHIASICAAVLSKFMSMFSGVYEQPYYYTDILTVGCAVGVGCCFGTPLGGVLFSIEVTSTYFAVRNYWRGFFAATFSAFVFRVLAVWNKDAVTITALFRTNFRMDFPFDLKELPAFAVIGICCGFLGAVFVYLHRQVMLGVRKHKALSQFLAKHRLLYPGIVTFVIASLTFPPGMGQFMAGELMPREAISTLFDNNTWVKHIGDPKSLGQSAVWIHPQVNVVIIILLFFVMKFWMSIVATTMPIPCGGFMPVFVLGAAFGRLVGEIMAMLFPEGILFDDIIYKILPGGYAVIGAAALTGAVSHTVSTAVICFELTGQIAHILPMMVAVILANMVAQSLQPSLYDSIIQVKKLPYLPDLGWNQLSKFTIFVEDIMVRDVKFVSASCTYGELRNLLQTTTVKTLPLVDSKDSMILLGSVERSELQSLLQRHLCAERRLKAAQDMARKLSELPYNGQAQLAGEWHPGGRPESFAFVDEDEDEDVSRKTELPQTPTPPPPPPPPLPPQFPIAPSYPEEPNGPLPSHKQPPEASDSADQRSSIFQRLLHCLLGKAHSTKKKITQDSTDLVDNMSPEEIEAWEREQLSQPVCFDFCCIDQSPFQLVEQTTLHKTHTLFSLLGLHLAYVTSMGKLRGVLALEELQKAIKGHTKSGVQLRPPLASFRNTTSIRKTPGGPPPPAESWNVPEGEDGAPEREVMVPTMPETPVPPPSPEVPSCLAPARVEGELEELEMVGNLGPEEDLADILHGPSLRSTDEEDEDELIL
* = called active by the depositor.

Screening Nc1ncnc2nc[nH]c12 returned CHT inh inactive, CHT PAM inactive, ANO1 activ inactive and ANO1 block inactive.
Screening CC(C)(C)NC(=O)C(c1ccccc1)N(Cc1ccco1)C(=O)c1csnn1 (configuration not stated) returned CHT inh inactive, CHT PAM inactive, ANO1 activ inactive and ANO1 block inactive.
COC(=O)C1CCN(S(=O)(=O)c2ccc(OC)cc2)CC1 was read as CHT inh inactive, CHT PAM inactive, ANO1 activ inactive, ANO1 block 100*, TMEM16A reconf inactive, HEK293 Ca mobil inactive, Parental YFP cnt -1.2 and ClC-1 inh -10.
For CCOC(=O)C1=C(CSc2nc3ccccc3s2)NC(=O)NC1c1ccc(OC)cc1 (configuration not stated) the results were CHT inh inactive, CHT PAM inactive, ANO1 activ inactive, ANO1 block 25*, TMEM16A reconf inactive, HEK293 Ca mobil inactive, Parental YFP cnt -1.1 and ClC-1 inh -16.
COc1cc(CNCCc2c[nH]c3ccccc23)ccc1OCc1ccccc1F was read as CHT inh inactive, CHT PAM inactive, ANO1 activ inactive and ANO1 block inactive.
COc1ccc(N(C)C2=NS(=O)(=O)c3ccccc32)cc1 was read as CHT inh inactive, CHT PAM inactive, ANO1 activ inactive, ANO1 block 100*, TMEM16A reconf inactive, HEK293 Ca mobil inactive, Parental YFP cnt -1.1 and ClC-1 inh -2.
For O=C(Nc1ccc(Nc2ccccc2)cc1)c1cc([N+](=O)[O-])ccc1Cl the results were CHT inh inactive, CHT PAM inactive, ANO1 activ inactive and ANO1 block inactive.
O=c1cc(-c2ccccc2Cl)oc2c(NS(=O)(=O)c3cccs3)ccc(O)c12 was read as CHT inh inactive, CHT PAM inactive, ANO1 activ inactive, ANO1 block 25*, TMEM16A reconf 27%*, HEK293 Ca mobil inactive, Parental YFP cnt -0.99 and ClC-1 inh -4.
CCOc1ccc(CN(C)C(=O)[C@H](Cc2ccccc2)NC(=O)OCc2ccccc2)cc1OC was read as CHT inh inactive, CHT PAM inactive, ANO1 activ inactive, ANO1 block 25*, TMEM16A reconf inactive, HEK293 Ca mobil inactive, Parental YFP cnt -1.1 and ClC-1 inh -7.
CCOc1c(Cl)cc(C(=O)Nc2ccccc2C(=O)O)cc1Cl was read as CHT inh inactive, CHT PAM inactive, ANO1 activ inactive, ANO1 block 100*, TMEM16A reconf 50%*, HEK293 Ca mobil inactive, Parental YFP cnt -0.88 and ClC-1 inh -7.
`O=C(O)COc1ccccc1-c1nc(-c2ccccc2)c(-c2ccccc2)[nH]1` gave CHT inh inactive, CHT PAM inactive, ANO1 activ inactive and ANO1 block inactive.
For COc1ccccc1-c1ccc(SCc2ccc(F)cc2)nn1 the results were CHT inh inactive, CHT PAM inactive, ANO1 activ inactive, ANO1 block 100*, TMEM16A reconf inactive, HEK293 Ca mobil inactive, Parental YFP cnt -0.99 and ClC-1 inh -14.
Screening Fc1ccccc1/C=N/Nc1nc(-c2ccccn2)nc2ccccc12 returned CHT inh inactive, CHT PAM inactive and ANO1 block inactive.
`CC1=C(C(=O)N2CCOCC2)C(c2ccccc2F)NC(=O)N1` (configuration not stated) gave CHT inh inactive, CHT PAM inactive, ANO1 activ inactive and ANO1 block inactive.
